Sfp PPTase inh = inhibitors of Bacillus subtilis Sfp phosphopantetheinyl transferase; Q9F4F7; Biochemical Sfp PPTase activity, qHTS; Potency, µM, without a hit: largest response in the series, negative = inhibition, usual class: inhibitors; 310,000 tested, 3.5% active;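 further: the enzyme is Sfp with the accession as filed and its product quenches rhodamine fluorescence; 0% = enzyme reaction without inhibitor and -100% = no enzyme wells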
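Compounds were incubated with enzyme (final 15 nM) for 15 min at room temperature before substrate addition started the reaction. Fluorescence at 525 nm excitation, 598 nm emission was recorded immediately and after 30 minutes.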
ALDH1A1 inh = blocks purified human ALDH1A1 activity; Purified ALDH1A1, NADH fluorescence, propionaldehyde substrate; Potency, µM (doses to about 75.3 µM), without a hit: at the highest dose activity, negative = inhibition, most hits filed as inhibitors; 220,000 tested, 7.3% active; AID 1030; active means well fitted inhibition curve with a large enough effect, not every such curve was filed as active; inconclusive means small, poorly fitted or top-dose-only effect, or another doubt; inactive means no such curve, though single readings can be large or run the other way;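 further: plate controls were no enzyme wells and a reference inhibitor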
PLK1 PBD inh = blocks phosphopeptide binding to human PLK1 polo-box domain. Potency, µM, inactives show max response, negative = inhibition, actives largely listed as inhibitors. Plk1 PBD binding of FITC phosphopeptide, fluorescence polarization. 360,000 tested, 2.8% active; further: series mostly up to about 57 µM; nearly all actives have a fitted effect of over 65% in size
RORg inh = blocks mouse ROR gamma transcriptional activity; 310,000 tested, 5.4% active; Potency, µM (titrated, usually from 53.6 µM), for inactives: at the top dose activity change, negative = inhibition, hits mostly inhibitors; AID 2551; Drosophila S2 Gal4-RORgamma UAS-luciferase reporter, 20 h; P51450; further: nearly all actives have a fitted effect of over 60% in size
Target sequence (P51450 whole entry, looked up, the tested form may be a part): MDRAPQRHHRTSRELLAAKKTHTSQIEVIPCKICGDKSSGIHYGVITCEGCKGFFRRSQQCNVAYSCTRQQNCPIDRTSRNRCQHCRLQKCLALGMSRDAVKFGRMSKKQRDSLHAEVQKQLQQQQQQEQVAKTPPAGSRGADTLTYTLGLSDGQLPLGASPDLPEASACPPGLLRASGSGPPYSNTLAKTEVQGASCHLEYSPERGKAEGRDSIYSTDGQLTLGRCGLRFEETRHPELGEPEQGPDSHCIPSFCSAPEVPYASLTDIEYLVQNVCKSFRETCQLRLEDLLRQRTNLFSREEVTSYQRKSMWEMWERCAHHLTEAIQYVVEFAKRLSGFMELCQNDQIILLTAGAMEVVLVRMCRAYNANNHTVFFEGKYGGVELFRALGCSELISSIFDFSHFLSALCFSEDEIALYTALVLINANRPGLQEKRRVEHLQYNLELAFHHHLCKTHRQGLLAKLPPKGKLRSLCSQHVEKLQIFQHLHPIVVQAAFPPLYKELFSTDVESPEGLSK
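Luminescence from a UAS-regulated Photinus luciferase reporter in stably transfected Drosophila Schneider cells is measured; decreased signal marks ROR gamma inhibition. Fusion expression is induced by 700 uM copper sulfate for 20 hr.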
Gal4-VP16 FLuc = Gal4-VP16 reporter inhibition counter-screen. AID 2546. Potency, µM (doses to about 53.6 µM), for inactives: at the highest dose activity, negative = inhibition, usual class: inhibitors. 310,000 tested, 3.5% active. Drosophila S2 Gal4-VP16 UAS-luciferase, luminescence, 20 h;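 further: Gal4-VP16 expression switched on by copper sulfate through the metallothionein promoter; nearly all actives have a fitted effect of over 50% in size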
* = called active by the depositor; ? = inconclusive; · = not tested or not shown; [ ] = remark or other dose. Most compounds without a hit are left out; they make up all but 12% or so of the library. Unless noted, the call rests on the fitted dose curve; in most records, active means well fitted curve in the direction sought with a large enough effect; inconclusive means small, poorly fitted or top-dose-only effect, or another doubt; inactive means no such curve, though single readings can be large; an effect the other way counts as inactive or inconclusive. Unless noted, on the % scale 0 is the no-effect control and ±100 the full control effect; potency means the concentration at half of the fitted maximal effect.

SMILES	Sfp PPTase inh	ALDH1A1 inh	PLK1 PBD inh	RORg inh	Gal4-VP16 FLuc
CCOC(=O)c1cc(C#N)c(SCC(N)=O)[nH]c1=O	20µM*	·	-2%	-20%	-1%
C=C(C)[C@H]1CC=C(CO)CC1	17%	?	·	-2%	-4%
CN(C)CCNC(=O)c1ccc(Cc2nc3ccccc3[nH]2)cc1	·	-3%	·	·	·
Clc1ccc2ncc(-c3nnnn3-c3ccccc3)c(-c3ccccc3)c2c1	?	11µM*	-10%	38%	-10%
O=C(/C=C/c1ccccc1Cl)NC1CCCCC1	4%	·	-19%	-13%	?
CN(C)C(=O)c1cccc(-c2cnc3c(NC=O)cc(-c4ccccc4F)cn23)c1	·	·	-11%	·	·
Cc1cc(Cl)ccc1-n1c(-c2cccnc2)n[nH]c1=S	18µM*	?	-12%	?	?
Cc1ccc(N=Nc2ccc(O)c3ncccc23)cc1	32%	19%	2%	0.056µM*	·
CC(C)C[C@@H](NC(=O)OCC1c2ccccc2-c2ccccc21)C(=O)O	4%	13µM*	·	-6%	-25%
N#Cc1nc(NCCO)nc(Nc2ccccc2)n1	·	·	·	·	-10%
CC(=O)N1CN(Cc2ccccn2)Cc2c1sc1c2CCCC1	45µM*	?	-17%	-26%	-3%
COC(=O)[C@H](Cc1ccccc1)NC(=O)C/C=C\[C@@H](C)[C@@H](CO)OC	8%	?	·	16%[10 µM]	4%[10 µM]
CSCCC(C(=O)Nc1c(C)cccc1C)n1c(COc2ccc(C)cc2)nc2ccccc21 (centres undefined)	·	·	-2%	·	·
CC1C(=O)OC2C1CCC1(C)CCC(=O)C(C)C21 (centres undefined)	-30%	·	30µM*	-8%	9%
N[C@H](C(=O)O)c1ccc(O)c(C(=O)O)c1	20µM*	?	·	8%	1%
Cc1cc(C(=O)NCCc2ccc(S(=O)(=O)NC(=O)NN3CCCCCC3)cc2)no1	?	7%	·	-1%	8%
Cn1c(=O)c2cc(NC(=O)NCCc3ccccc3)ccc2n1Cc1ccc(F)cc1	·	·	-22%	·	·
CCC(=O)OCC(=O)C1(OC(=O)CC)C(C)CC2C3C(Cl)CC4=CC(=O)C=C[C@@]4(C)C3C(O)C[C@@]21C (some centres undefined)	2%	?	·	13µM*	-27%
CNc1ncnc2c1ncn2[C@H]1CN(Cc2ccc3c(c2)OCO3)C[C@@H](CO)O1	·	·	-8%	·	·
CCOC(=O)CN1C(=O)S/C(=C/c2ccc3c(c2)n(C)c(=O)n3C)C1=O	2%	?	1%	19%	2%
O=C(CSc1nc2ccccc2s1)NNC(=S)Nc1ccc(Br)cc1	14%	8.9µM*	?	0.89µM*	?
COc1ccc(OC)c(NC(=O)c2ccc3c(=O)n(CCc4ccccc4)c(=S)[nH]c3c2)c1	3%	-1%	-3%	0.79µM*	0.89µM*
CC(C)=CCC/C(C)=C/CO/N=C1/[C@H]2O[C@@H]2[C@@H](O)[C@H]2[C@H]1CCn1c(=O)n(Cc3cc4c(cc3Cl)OCO4)c(=O)n12	23%	18%[13.5 µM]	·	10%[10 µM]	-9%[10 µM]
CCOC(=O)c1c(-c2cccs2)csc1NC(=O)CSc1ncn[nH]1	-34%	20µM*	?	?	?
Cc1nn(CC(=O)Nc2ccncc2)c(C)c1[N+](=O)[O-]	11%	0%	-10%	24%	13%
SMILES	Sfp PPTase inh	ALDH1A1 inh	PLK1 PBD inh	RORg inh	Gal4-VP16 FLuc
CCOc1ccc(C(C)=O)cc1COC(=O)C1=COCCO1	-3%	14µM*	-2%	-25%	-13%
COCCCNC(=S)NCCNc1nc2cc(C)cc(C)c2cc1C#N	-2%	?	-9%	8.9µM*	?
CSc1ccc(/C=C(/NC(=O)c2ccccc2)C(=O)NCCN2CCOCC2)cc1	8%	·	2%	18%	3%
CC(=O)Nc1ccc(CN2C(=O)C(CCc3ccccc3)ON=C2c2cnccn2)cc1 (centres undefined)	·	·	4%	·	·
O=C(Nc1nnc(-c2ccccc2F)s1)C1CCCO1 (centres undefined)	-20%	20µM*	0%	-19%	-4%
CCc1nn(C)c(-c2n[nH]c(=S)n2N)c1Cl	45µM*	7%	-4%	-37%	0%
Cn1c(=O)c2c(nc(CN3CCC(C(N)=O)CC3)n2CCc2ccccc2)n(C)c1=O	3%	4.5µM*	-1%	-11%	5%
Cc1cc(C(=O)CSc2nnnn2-c2ccccc2)c(C)n1CCc1ccccc1	-14%	?	3%	1%	-11%
Cc1ccc(-n2c(SCC(=O)N3CCCc4ccccc43)nnc2-c2cccnc2)c(C)c1	2%	?	-6%	-1%	-3%

High-throughput results as filed in PubChem BioAssay.
